The source of these data is PubChem BioAssay (Tox21).

Unmarked numbers belong to inactive results. Inconclusive results are not listed. Calls of active or inactive are those of the source. Unless noted, calls come from the whole dose curve.

Assay [1] is described as follows: Nuclear factor erythroid 2-related factor 2/antioxidant responsive element (Nrf2/ARE) small molecule agonists: qHTS cell viability counter screen in human keratinocytes (AID 1919968; active = well fitted curve in the direction sought with a large enough effect in the repeat runs; an effect the other way counts as inactive or inconclusive; note: nearly all actives have a fitted effect of over 55% in size). In outline:
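Stably transfected HaCaT (KeratinoSens), 1,500/well. Test agents in DMSO were applied for 23 h, 37 C/5% CO2. CellTiter-Fluor was incubated 1 h before the fluorescence read.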

The nature of assay [2]: Nuclear factor erythroid 2-related factor 2/antioxidant responsive element (Nrf2/ARE) small molecule agonists: luciferase reporter gene qHTS assay in human keratinocytes (AID 1919969). Note: nearly all actives have a fitted effect of over 35% in size. Note: potency is the fitted concentration of half-maximal effect.
The target of assay [3] is Gonadotropin-releasing hormone receptor (Homo sapiens) (UniProt P30968). The experiment in a line: Human gonadotropin-releasing hormone receptor (GnRHR) small molecule agonists, calcium flux assay in GnRHR-HEK293 cells (AID 1920063). Note: nearly all actives have a fitted effect of over 35% in size. In outline:
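Stable human GnRHR HEK293 line. 18 h plating, then calcium dye for 1 h at 37 C. Agonist-mode compound addition from DMSO stocks; fluorescence monitored 3 min.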

The target in assay [4] is KiSS-1 receptor (Homo sapiens) (UniProt Q969F8). The experiment in a line: Human kisspeptin (KISS1R) small molecule agonists, calcium flux assay in KISS1R-HEK293 cells (AID 1920064; active = well fitted curve in the direction sought with a large enough effect in the repeat runs; an effect the other way counts as inactive or inconclusive). The essentials:
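After overnight (18 h) culture at 37 C/5% CO2, human KISS1R-HEK293 cells received calcium dye for 1 h, then test compound; emission at 540 nm (excitation 480 nm) was tracked for 3 min.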

A short description of assay [5]: G protein-coupled receptor (GPCR) small molecule agonists, calcium flux assay: HEK293 wild type cell line counter screen (AID 1920065). In outline:
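Following 18 h incubation at 37 C/5% CO2, plates got calcium dye for 1 h; compounds, ATP or DMSO were then pinned in and fluorescence followed kinetically (480/540 nm).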
In general terms: Calcium flux is commonly read through the fluorescence of an indicator in the cells.

Assay [6] is described as follows: p53 small molecule agonists, cell-based qHTS assay with rat liver microsomes (AID 1963578). In outline:
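Read-out is beta-lactamase reporter fluorescence (LiveBLAzer, 2 h, room temperature, dark) in p53RE-bla cells treated 16 h at 37 C with compound, rat liver microsomes and NADPH, both 0.5 mg/mL final.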
For orientation: Quantitative high-throughput screening tests each substance at several concentrations.

Assay [7] is described as follows: p53 small molecule agonists, cell-based qHTS assay with human liver microsomes: qHTS cell viability counter screen (AID 1963579). Note: nearly all actives have a fitted effect of over 45% in size. The essentials: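 Cells carrying the p53 response-element beta-lactamase reporter are treated for 16 h at 37 C with test compounds in the presence of human liver microsomes and NADPH (both 0.5 mg/mL final); ATP-based CellTiter-Glo luminescence then reports viability.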

Assay [8] is described as follows: p53 small molecule agonists, cell-based qHTS assay with rat liver microsomes: qHTS cell viability counter screen (AID 1963580). Note: nearly all actives have a fitted effect of over 45% in size. In outline:
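Luminescent ATP readout (CellTiter-Glo, 30 min at room temperature) reports viability of p53RE-bla HCT-116 cells after 16 h at 37 C with test compounds under metabolic activation by rat liver microsomes and NADPH at 0.5 mg/mL final each.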

A short description of assay [9]: p53 small molecule agonists, cell-based qHTS assay: qHTS cell viability counter screen (AID 1963581). Note: nearly all actives have a fitted effect of over 45% in size. In outline: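 qHTS counter screen: 16 h compound exposure at 37 C of p53RE-bla HCT-116 cells (4,000 per well, seeded 5 h prior), cell viability by ATP luminescence.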
Assay [10] can be described thus: p53 small molecule agonists, cell-based qHTS assay (AID 1963582; active = well fitted activation curve with a large enough effect in the signal ratio in the repeat runs, not every such curve was filed as active; the % refers to the signal ratio). The essentials: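 Measured: fluorescence from cleaved LiveBLAzer substrate. System: p53RE-bla cells, 16 h compound treatment at 37 C, 2 h substrate step at room temperature.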
In assay [11] the target is 5-hydroxytryptamine receptor 2A (Homo sapiens) (UniProt P28223). The experiment in a line: 5-hydroxytryptamine receptor 2A (HTR2A) small molecule antagonists, cell-based qHTS assay (AID 1963586). Note: nearly all actives have a fitted effect of over 45% in size. The essentials: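 CHO cells stably expressing human HTR2A were plated for 18 h at 37 C, then loaded with calcium dye for 1 h. Compounds were preincubated 5 min at room temperature before DOI (4 nM solution) was added. Kinetic fluorescence was read for 3 min.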

The target is the same in assay [12]. The assay is described as follows: 5-hydroxytryptamine receptor 2A (HTR2A) small molecule agonists, cell-based qHTS assay (AID 1963587). Note: nearly all actives have a fitted effect of over 30% in size. The essentials: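 HTR2A-CHO cells, plated 18 h at 37 C/5% CO2, dye-loaded 1 h at 37 C; compounds in DMSO added by pin tool (agonist mode). Intracellular calcium flux read as kinetic fluorescence on FDSS over 2 min at 1 s intervals.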

Assay [13] addresses Muscarinic acetylcholine receptor M1 (Homo sapiens) (UniProt P11229). The assay is described as follows: Cholinergic receptor muscarinic 1 (CHRM1) small molecule antagonists, cell-based qHTS assay (AID 1963588). Note: nearly all actives have a fitted effect of over 40% in size. The essentials:
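Compounds were tested at 15 concentrations in three independent runs. Dye-loaded CHRM1-CHO cells were exposed 5 min at room temperature before stimulation by acetylcholine added at 50nM. Intracellular calcium was read kinetically on FDSS for 3 min.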

Assay [14] has the same target. The experiment in a line: Cholinergic receptor muscarinic 1 (CHRM1) small molecule agonists, cell-based qHTS assay (AID 1963589). Note: nearly all actives have a fitted effect of over 35% in size. The essentials:
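Kinetic fluorescence (1 s intervals) of calcium-sensitive dye in human M1 CHO cells after compound addition; cells pre-incubated 18 h at 37 C/5% CO2 and dye-loaded 1 h.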

The target in assay [15] is Beta-2 adrenergic receptor (Homo sapiens) (UniProt P07550). The assay is described as follows: Adrenergic beta2 receptor (ADRB2) small molecule antagonists, cell-based qHTS assay (AID 1963592). Note: series mostly up to about 92 µM; nearly all actives have a fitted effect of over 50% in size. In outline: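 Assay format: CHO-ADRB2 cells, 18-20hr seeding at 37C/5% CO2, then compound plus 1nM isoproterenol agonist mix for 0.5hr RT. Homogeneous time-resolved fluorescence cAMP detection after 1hr, expressed as 665/615 nm ratio.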

Assay [16] has the same target. The assay is described as follows: Adrenergic beta2 receptor (ADRB2) small molecule agonists, cell-based qHTS assay (AID 1963593).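 Note: CHO cells stably overexpressing human ADRB2.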 The essentials: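 CHO cells stably over-expressing ADRB2 were plated overnight at 37C, then dosed with compounds plus a stimulation mix containing 100uM IBMX and 25uM Ro-20-1724 for 0.5hr at room temperature. cAMP was measured by HTRF competition, 1hr.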

The target of assay [17] is D(2) dopamine receptor (Homo sapiens) (UniProt P14416). The assay is described as follows: Dopamine D2 receptor (DRD2) small molecule agonists, cell-based qHTS assay (AID 1963594). Note: nearly all actives have a fitted effect of over 35% in size. The essentials: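 HEK293 cells stably expressing DRD2 were cultured 24 h at 37 C, then given Ro20-1724 (0.1 mM final) and compounds for 10 min at room temperature. NKH477 (200nM) was then added for 30 min. cAMP was read by HTRF.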

A short description of assay [18]: cAMP Responsive Elements (CRE) small molecule agonists, cell-based qHTS assay (AID 1963590). In outline:
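Test agents in DMSO were incubated 3 h at 37 C/5% CO2 with CRE-bla HEK 293T cells seeded 18 h earlier; LiveBLAzer B/G FRET substrate was added and read after 2 h at room temperature.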

A short description of assay [19]: cAMP Responsive Elements (CRE) small molecule antagonists, cell-based qHTS assay (AID 1963591; active = well fitted inhibition curve with a large enough effect in the signal ratio in the repeat runs, not every such curve was filed as active; the % refers to the signal ratio). The essentials: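 Reporter line CRE-bla HEK 293T in dialyzed-FBS DMEM; cells preincubated 18 h, treated 3 h with compound plus NKH477 (0.25 uM final); LiveBLAzer FRET, 2 h RT.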
Assay [20] concerns the target D(2) dopamine receptor (Homo sapiens) (UniProt P14416). The assay is described as follows: Dopamine D2 receptor (DRD2) small molecule antagonists, cell-based qHTS assay (AID 1963595; active = well fitted inhibition curve with a large enough effect in the signal ratio in the repeat runs, with a control signal flat; the % refers to the signal ratio). In outline:
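Stable D2 receptor HEK293 line, 24 h after seeding. Compound preincubated 10 min, then quinpirole (12 nM) with forskolin analogue NKH477 (200 nM), 30 min, room temperature. Detection by time-resolved FRET of cAMP.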

5-hydroxytryptamine receptor 2A (Homo sapiens), sequence (P28223 whole entry, looked up): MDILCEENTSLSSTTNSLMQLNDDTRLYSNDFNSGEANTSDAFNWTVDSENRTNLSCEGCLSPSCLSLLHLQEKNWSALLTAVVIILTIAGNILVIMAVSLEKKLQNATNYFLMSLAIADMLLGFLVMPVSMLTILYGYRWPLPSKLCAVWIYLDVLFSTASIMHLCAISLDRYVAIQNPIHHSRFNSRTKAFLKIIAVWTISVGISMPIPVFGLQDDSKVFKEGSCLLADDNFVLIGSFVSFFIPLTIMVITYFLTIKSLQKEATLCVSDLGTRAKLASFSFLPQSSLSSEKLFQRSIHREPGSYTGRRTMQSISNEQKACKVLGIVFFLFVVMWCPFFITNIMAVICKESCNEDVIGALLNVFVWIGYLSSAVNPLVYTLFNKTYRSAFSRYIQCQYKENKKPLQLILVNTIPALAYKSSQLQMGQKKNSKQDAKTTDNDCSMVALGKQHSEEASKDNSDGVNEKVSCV
D(2) dopamine receptor (Homo sapiens), sequence (P14416 whole entry, looked up): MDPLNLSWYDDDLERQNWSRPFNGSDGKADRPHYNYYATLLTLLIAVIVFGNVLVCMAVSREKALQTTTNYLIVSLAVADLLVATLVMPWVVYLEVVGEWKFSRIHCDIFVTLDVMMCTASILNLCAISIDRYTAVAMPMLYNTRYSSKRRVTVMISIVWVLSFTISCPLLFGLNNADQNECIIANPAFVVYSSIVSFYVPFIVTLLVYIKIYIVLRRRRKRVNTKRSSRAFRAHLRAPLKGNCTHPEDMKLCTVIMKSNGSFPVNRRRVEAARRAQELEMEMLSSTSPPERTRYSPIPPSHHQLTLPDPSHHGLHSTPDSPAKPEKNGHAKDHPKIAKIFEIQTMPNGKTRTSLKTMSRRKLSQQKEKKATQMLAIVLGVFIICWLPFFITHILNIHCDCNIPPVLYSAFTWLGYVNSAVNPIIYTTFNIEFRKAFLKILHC
Gonadotropin-releasing hormone receptor (Homo sapiens), sequence (P30968 whole entry, looked up): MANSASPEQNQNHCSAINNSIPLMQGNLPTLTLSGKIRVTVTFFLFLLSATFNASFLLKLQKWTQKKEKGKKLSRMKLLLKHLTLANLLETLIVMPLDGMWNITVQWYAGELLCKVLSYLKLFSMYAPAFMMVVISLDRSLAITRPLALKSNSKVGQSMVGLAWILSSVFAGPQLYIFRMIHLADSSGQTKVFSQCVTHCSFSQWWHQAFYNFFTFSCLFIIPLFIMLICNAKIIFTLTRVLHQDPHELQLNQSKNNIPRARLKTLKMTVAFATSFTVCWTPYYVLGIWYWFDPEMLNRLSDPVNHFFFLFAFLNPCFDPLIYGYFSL
Beta-2 adrenergic receptor (Homo sapiens), sequence (P07550 whole entry, looked up): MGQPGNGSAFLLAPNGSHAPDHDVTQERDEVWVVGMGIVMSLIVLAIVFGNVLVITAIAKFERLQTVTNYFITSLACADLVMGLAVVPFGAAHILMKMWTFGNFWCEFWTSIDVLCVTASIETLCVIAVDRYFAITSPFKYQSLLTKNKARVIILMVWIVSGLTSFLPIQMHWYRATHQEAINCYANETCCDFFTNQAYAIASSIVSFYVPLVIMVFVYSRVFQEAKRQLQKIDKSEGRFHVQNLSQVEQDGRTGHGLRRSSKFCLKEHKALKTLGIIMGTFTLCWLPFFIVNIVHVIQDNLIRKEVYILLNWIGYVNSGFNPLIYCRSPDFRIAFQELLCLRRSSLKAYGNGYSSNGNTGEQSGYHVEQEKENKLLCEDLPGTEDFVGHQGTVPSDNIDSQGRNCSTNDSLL
Muscarinic acetylcholine receptor M1 (Homo sapiens), sequence (P11229 whole entry, looked up): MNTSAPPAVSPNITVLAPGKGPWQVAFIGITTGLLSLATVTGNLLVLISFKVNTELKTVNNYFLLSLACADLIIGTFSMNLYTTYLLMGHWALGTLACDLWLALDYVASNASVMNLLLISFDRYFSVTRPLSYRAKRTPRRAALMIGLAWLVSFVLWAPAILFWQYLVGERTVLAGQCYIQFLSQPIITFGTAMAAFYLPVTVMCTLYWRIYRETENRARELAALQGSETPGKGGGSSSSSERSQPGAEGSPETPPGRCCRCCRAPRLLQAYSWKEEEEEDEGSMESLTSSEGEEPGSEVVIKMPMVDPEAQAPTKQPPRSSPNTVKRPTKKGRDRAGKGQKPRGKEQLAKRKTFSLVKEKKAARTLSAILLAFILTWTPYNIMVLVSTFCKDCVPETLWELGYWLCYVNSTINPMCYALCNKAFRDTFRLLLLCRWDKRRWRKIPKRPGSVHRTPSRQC
KiSS-1 receptor (Homo sapiens), sequence (Q969F8 whole entry, looked up): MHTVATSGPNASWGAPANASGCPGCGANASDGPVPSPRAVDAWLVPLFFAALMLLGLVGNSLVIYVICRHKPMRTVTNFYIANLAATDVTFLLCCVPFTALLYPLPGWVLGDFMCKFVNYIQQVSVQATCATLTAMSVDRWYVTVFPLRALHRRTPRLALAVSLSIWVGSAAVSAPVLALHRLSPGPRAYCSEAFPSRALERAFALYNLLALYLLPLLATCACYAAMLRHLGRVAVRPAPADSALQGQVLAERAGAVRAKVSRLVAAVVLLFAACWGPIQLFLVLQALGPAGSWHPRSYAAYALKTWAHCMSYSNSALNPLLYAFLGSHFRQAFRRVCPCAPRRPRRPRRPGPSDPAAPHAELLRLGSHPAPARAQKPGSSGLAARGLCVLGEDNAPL

Regarding `Cc1nc(C2CCCCC2)c(-c2ccc(S(N)(=O)=O)c(F)c2)o1`, the Potency result in assay [1], in assay [2], in assay [3], in assay [6], in [7] and in assay [8] was “inactive” throughout. The Potency entry in assay [9], in assay [10], in assay [11], in [12], in assay [13] and in [14] was “inactive” each time. The Potency result in assay [15], in assay [16] and in assay [17] was “inactive” throughout. The result in assay [4] and in [5] was inactive.
On to `CCCCOCCOC(=O)c1cccnc1`, for which the Potency entry in [1], in assay [2], in assay [3], in assay [6], in assay [7] and in assay [8] was “inactive” each time. Also, the Potency result in assay [9], in assay [10], in assay [13], in [14], in [18] and in assay [19] was “inactive” throughout. Further, the Potency entry in assay [15], in assay [17] and in assay [20] was “inactive” throughout. Further, the outcome in assay [4] and in assay [5] was inactive.
Consider `CC(C)(C)c1cccc(O)c1`, for which the Potency result in [1], in [3], in assay [6], in assay [7], in assay [8] and in [9] was “inactive” throughout. The Potency result in assay [10], in [12], in assay [13], in assay [14], in assay [18] and in [19] was “inactive” in each case. Also, the Potency entry in [15], in assay [16], in assay [17] and in assay [20] was “inactive” in each case. Further, in [2], the Potency is 61.1 µM (active). The outcome in [4] and in [5] was inactive.
As to `CC[C@H](NC(=O)c1cc(F)ccc1NS(=O)(=O)c1cccc2cccnc12)c1ccccc1`, the Potency result in assay [1], in assay [2], in [3], in assay [6], in assay [7] and in assay [8] was “inactive” each time. For the same compound, the Potency result in assay [9], in [10], in assay [11], in assay [12], in [13] and in assay [14] was “inactive” throughout. Besides, the Potency result in assay [17] and in [20] was “inactive” throughout. In addition, the result in [4] and in [5] was inactive.
As for `CC(N)C(=O)OC(C)(C)Cc1ccc(Cl)cc1` (centres undefined), the Potency result in [1], in [2], in [3], in [6], in assay [7] and in assay [8] was “inactive” in each case. In addition, the Potency result in [9], in assay [10], in assay [11], in [14], in assay [18] and in assay [15] was “inactive” throughout. Besides, the Potency result in assay [20] is “inactive”. The outcome in assay [4] and in [5] was inactive.
In the case of `CCCCc1ccc(N)cc1`, the Potency entry in [1], in assay [2], in assay [3], in assay [6], in assay [7] and in [8] was “inactive” throughout. Besides, the Potency entry in [9], in assay [11], in [12], in assay [13], in [14] and in [18] was “inactive” throughout. The Potency result in [19], in [15], in assay [17] and in assay [20] was “inactive” throughout. For the same compound, the result in assay [4] and in assay [5] was inactive.
Consider `COc1ccc(-n2nc(C(F)F)cc2-c2ccc(S(C)=O)cc2)cc1` (centres undefined), for which the Potency entry in [1], in [2], in assay [3], in [6], in assay [7] and in assay [8] was “inactive” in each case. In addition, the Potency result in assay [9], in [10], in assay [11], in assay [12], in assay [13] and in assay [14] was “inactive” in each case. The Potency result in assay [15], in assay [16] and in assay [17] was “inactive” each time. Further, the result in assay [4] and in assay [5] was inactive.
